Results published in the supplement of paper PMC13380429.
Values without a mark were called inactive.

Tested on: Vero E6 infected with SARS-CoV-2
Test: inhibition of SARS-CoV-2 cytopathic effect; higher = more antiviral protection, active = above 15
Details: 48 h

Row | SMILES | inhibition of SARS-CoV-2 cytopathic effect (1 nM) [%] | inhibition of SARS-CoV-2 cytopathic effect (8.33 nM) [%] | inhibition of SARS-CoV-2 cytopathic effect (100 nM) [%] | inhibition of SARS-CoV-2 cytopathic effect (833.33 nM) [%] | inhibition of SARS-CoV-2 cytopathic effect (10000 nM)
1 | CO[C@H](C(=O)[C@@H](O)[C@@H](C)O)[C@@H]1Cc2cc3cc(O[C@H]4C[C@@H](O[C@H]5C[C@@H](O)[C@H](O)[C@@H](C)O5)[C@@H](O)[C@@H](C)O4)c(C)c(O)c3c(O)c2C(=O)[C@H]1O[C@H]1C[C@@H](O[C@H]2C[C@@H](O[C@H]3C[C@](C)(O)[C@H](O)[C@@H](C)O3)[C@H](O)[C@@H](C)O2)[C@H](O)[C@@H](C)O1 [plicamycin] | 2.66 | 3.18 | 3.85 | -3.43 | -7.42%
2 | N[C@H](C(=O)O)c1ccc(O)cc1 [oxfenicine] | 2.15 | 3.82 | 2.38 | 0.58 | 2.3%
3 | CCOc1ccc(-n2c([C@@H](C)N(Cc3cccnc3)C(=O)Cc3ccc(OC(F)(F)F)cc3)nc3ncccc3c2=O)cc1 (racemic) | 0.51 | 2.23 | 0.96 | 1.88 | -1.62%
4 | C=C1CC[C@@H]2[C@](C)(CO)[C@H](O)CC[C@@]2(C)[C@@H]1C/C=C1/C(=O)OC[C@H]1O [andrographolide] | -3.07 | -2.2 | -0.1 | 8.92 | 32.5% (active)
5 | Cc1cc(/C=C/C#N)cc(C)c1Nc1ccnc(Nc2ccc(C#N)cc2)n1 [rilpivirine] | 0.35 | -3.25 | -2.82 | -1.06 | -6.76%
6 | COc1ccc(C2(CNC(=O)c3ccc(NC(=O)c4ccco4)cc3)CCOCC2)cc1 | 1.26 | 1.21 | -2.16 | -1.65 | -2.44%
7 | C[C@H](N[C@@H](CCc1ccccc1)C(=O)O)C(=O)N1CCC[C@H]1C(=O)O [enalaprilat] | -0.58 | 1.11 | -0.39 | 1.61 | 2.39%
8 | CN1CCC(CNc2ccc3ncc(-c4cccc(OC(F)(F)F)c4)n3n2)CC1 | 2.01 | 5.2 | 2.97 | -0.97 | 19.8% (active)
9 | Cc1cc(C)c(NC(=O)C2CC3CCC2C3)c(C)c1 (stereo not given) | -1.62 | -1.21 | -3.03 | -0.39 | 2.61%
10 | COc1cc2/c(=N/c3ccc(Br)cc3F)nc[nH]c2cc1OCC1CCN(C)CC1 [vandetanib] | -1.28 | 2.63 | -1.67 | -6.04 | -3.93%
11 | CCCNC(C)C(=O)Nc1c(C)csc1C(=O)OC (stereo not given) [articaine] | -0.23 | 0.85 | 0.42 | 4.27 | -2.09%
12 | O=C(O)c1ccc(N2C(=O)/C(=C/c3ccc(-c4ccc([N+](=O)[O-])cc4)o3)C=C2c2ccccc2)cc1 | -2.98 | -0.14 | 1.72 | -6.51 | -0.18%
13 | O=C(Nc1ccncc1)c1cc([N+](=O)[O-])ccc1Cl | -0.14 | 1.74 | -1.69 | -1.5 | 14.7%
14 | CCNC(=O)/C=C/c1cccc(Br)c1 [cinromide] | 0.47 | 1.25 | 0.09 | 2.1 | 1.33%
15 | CC(/C=C/C(=O)NO)=C\[C@@H](C)C(=O)c1ccc(N(C)C)cc1 [trichostatin-a] | -3.04 | -7.12 | -16 | -31 | -31.1%
16 | C=CC(=O)c1ccc2ccccc2c1 [JAK3-inhibitor-V] | -1.46 | -1.7 | -2.73 | -2.88 | 1.9%
